From PubChem BioAssay (NCATS)
Where “and” joins values, the source holds several entries; their conditions need not be identical. Equal entries are not always repeated. Inconclusive results are not listed. Calls of active or inactive are those of the source. Unless noted, the call rests on the fitted dose curve; in most records, active means well fitted curve in the direction sought with a large enough effect; inconclusive means small, poorly fitted or top-dose-only effect, or another doubt; inactive means no such curve, though single readings can be large; an effect the other way counts as inactive or inconclusive.

Columns and labels:
[1] = Cell Viability - BJ (AID 421; calls by dose curve;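 further: potency means the concentration at half of the fitted maximal effect; cells exposed to compound for 40 hours at 37 °C before readout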); details: BJ fibroblast viability, qHTS
In short: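 Cytotoxicity in human BJ foreskin fibroblasts is scored as loss of cellular ATP after a 40-hour exposure, measured by luciferase luminescence. Controls are DMSO and 100 uM tamoxifen.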

[2] = Cell Viability - Jurkat (AID 426;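 active means dose-dependent loss of cell ATP signal giving a full or clear fitted curve, ranked by lower potency value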;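 further: potency means the concentration at half of the fitted maximal effect; cells exposed to compound for 40 hours at 37 °C before ATP read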); details: qHTS
In short: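 Luminescent ATP read-out (CellTiter-Glo, 20 min at room temperature) after 40 hr compound exposure at 37 °C of Jurkat E6-1 cells, 5000/well. Decreased ATP taken as cytotoxicity; AC50 from standard Hill equation.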

[3] = Cell Viability - Hek293 (AID 427;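 active means compounds whose dose-response curve shows a full or clear partial loss of cell viability, called from curve shape rather than a numeric limit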;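 further: potency means the concentration at half of the fitted maximal effect; cells exposed to compound for 40 hours at 37 °C before reading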); details: qHTS
In short: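 qHTS, human embryonic kidney (adenovirus-transformed) cells; 40 hr cpd, 37 °C; CellTiter-Glo ATP luminescence. Norm: DMSO = 0, 100 uM tamoxifen = 100% inhibition. Hill-fit AC50.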

[4] = Cell Viability - HepG2 (AID 433; calls by dose curve;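 further: potency means the concentration at half of the fitted maximal effect; cells exposed to compound for 40 hours; potency for ATP loss meaning cytotoxicity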); details: qHTS
In short: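 ATP luminescence (CellTiter-Glo) after 40 h compound exposure, 37 °C, HepG2, 1500 cells/well, complete medium. Normalized: DMSO = basal, 100 uM tamoxifen = 100% inhibition. AC50 via standard Hill equation.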

[5] = Cell Viability - MRC5 (AID 434; calls by dose curve;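 further: potency means the concentration at half of the fitted maximal effect; cells exposed to compound for 40 hours at 37 °C; potency reflects cytotoxicity seen as loss of intracellular ATP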); details: MRC5 lung fibroblast viability, qHTS
In short: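 ATP luminescence read-out (CellTiter-Glo, 20 min RT) after 40 hr, 37 °C compound exposure of 1500 MRC5 cells/well. Data normalized to DMSO (basal) and 100 uM tamoxifen (100% inhibition); AC50 from standard Hill equation.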

[6] = Cell Viability - SK-N-SH (AID 435; calls by dose curve; further: potency means the concentration at half of the fitted maximal effect); details: SK-N-SH neuroblastoma cell viability qHTS
In short: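 CellTiter-Glo ATP luminescence, 20 min RT read; cells pre-plated 5 hr, compound 40 hr at 37 °C, 1500 cells/well, complete medium. Normalized DMSO = 0, 100 uM tamoxifen = 100% inhibition; Hill-fit AC50.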

[7] = Cellular Toxicity (caspase-3) HepG2 (AID 654); details: HepG2 caspase-3 activation, luminescence, 0% = DMSO only, 100% = tamoxifen; series mostly up to 92.2 µM;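 further: cells exposed to compound for 16 hours before reading; 0% = DMSO alone and 100% = caspase signal from 100 µM tamoxifen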
In short: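 Luminescent Caspase-Glo 3/7 readout after 16 hr compound exposure of human hepatocellular carcinoma HepG2 cells at 37 °C; qHTS concentration-response, normalized DMSO = 0%, 100 uM tamoxifen = 100%; AC50 by standard Hill equation.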

[8] = Cellular Toxicity (caspase-3) BJ (AID 658); details: BJ fibroblasts, luminescence, normalized: DMSO 0%, staurosporine 100%; series mostly up to 91.7 µM
In short: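 qHTS, BJ fibroblasts, 1000 cells/well; 5 hr preincubation, 16 hr compound, 37 °C; Caspase-Glo 3/7 reagent, 1 hr RT; luminescence. DMSO = 0%, 10 uM staurosporine = 100%. Hill-equation AC50.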

[9] = Cellular Toxicity (caspase-3) MRC-5 (AID 659); details: MRC-5 cells, luminescence, normalized: DMSO 0%, 10 µM staurosporine 100%; series mostly up to 91.7 µM
In short: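 MRC-5 fibroblasts, 1500/well; 16 h cpd, 37 °C; Caspase-Glo 3/7, 1 h RT; lumi read. Norm: DMSO = 0%, 10 uM staurosporine = 100%. Hill-fit AC50 from qHTS conc-response.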

[10] = Cellular Toxicity (caspase-3) Hek293 (AID 664); details: HEK293 caspase-3 activation, DMSO = 0%, 100 µM tamoxifen = 100%; at 92.2 µM (top of the series);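 further: cells exposed to compound for 16 h at 37 °C before readout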
In short: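 Luminescent Caspase-Glo 3/7 readout (aminoluciferin release) in HEK293 cells after 16 h compound treatment, 37 °C. Normalization: DMSO = basal, 100 uM tamoxifen = 100% stimulation. Concentration-response fitted with standard Hill equation for AC50.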

[11] = Cellular Toxicity (caspase-3) N2a (AID 665); details: N2a cells, luminescence, normalized: DMSO 0%, 10 µM staurosporine 100%; series mostly up to 92.2 µM;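 further: compound exposure lasted 16 h at 37 °C before readout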
In short: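 Luminescent Caspase-Glo 3/7 readout in N2a mouse neuroblastoma cells after 16 h compound exposure at 37 °C. Signal scaled to DMSO (basal) and 10 uM staurosporine (100%). Concentration-response fitted with Hill equation for AC50.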

[12] = Cellular Toxicity (caspase-3) NIH 3T3 (AID 666); details: NIH 3T3 caspase-3 activation, apoptosis/toxicity; series mostly up to 92.2 µM;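 further: 0% = DMSO basal and 100% = 100 µM tamoxifen stimulation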
In short: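 NIH 3T3, 1000 cells/well, 5 hr settle then 16 hr compound at 37°C; Caspase-Glo 3/7, 20 min RT, luminescence. DMSO = basal, 100 uM tamoxifen = 100%. Hill-equation AC50, qHTS.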

[13] = MultiTox-Fluor Cytotoxicity Assay - LYMP1-001 - Dead Cells (AID 946); details: LYMP1-001 lymphoblastoid cells, dead-cell protease fluorescence; series mostly up to 92.2 µM
In short: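 Seed 2500 LYMP1-001 cells/well, incubate 5 hr at 37 C; add compound, 16 hr at 37 C; add MultiTox-Fluor reagent, 60 min RT; read dead-cell fluorescence Ex/Em=485/520. Normalize to DMSO and 15 uM tetraoctylammonium bromide.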

[14] = MultiTox-Fluor Cytotoxicity Assay - LYMP1-002 - Live Cells (AID 955); details: LYMP1-002 lymphoblastoid live-cell protease fluorescence viability; series mostly up to 46.1 µM; further: on the % scale 0 is the no-effect control and ±100 the full control effect
In short: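 LYMP1-002 lymphoblastoid cells; 2500 cells/well; 16 hr compound exposure, 37 C; MultiTox-Fluor reagent 60 min RT; live-cell fluorescence Ex/Em=405/510; qHTS concentration-response, Hill-equation AC50; tetraoctylammonium bromide positive control.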

[15] = MultiTox-Fluor Cytotoxicity Assay - LYMP1-003 - Dead Cells (AID 961); details: LYMP1-003 lymphoblastoid cells, dead-cell protease fluorescence; series mostly up to 92.2 µM; further: nearly all actives have a fitted effect of over 70% in size
In short: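 LYMP1-003 lymphoblastoid, 2500 cells/well, 5 hr settle then 16 hr cpd at 37 C; MultiTox-Fluor reagent 60 min RT; Ex/Em 485/520 dead-cell signal; norm. DMSO = 0%, 15 uM tetraoctylammonium bromide = 100%; Hill AC50.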

[16] = Cell Viability - LYMP2-008 (AID 980); details: LYMP2-008 lymphoblastoid cell viability, qHTS; series mostly up to 92.2 µM; further: on the % scale 0 is the no-effect control and ±100 the full control effect; nearly all actives have a fitted effect of over 60% in size
In short: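 Luminescent ATP read-out (CellTiter-Glo, 30 min RT) after 24 hr compound exposure at 37 C of human lymphoblastoid cells in complete medium. Decrease in ATP taken as cytotoxicity; AC50 derived by standard Hill fit of qHTS concentration-response data.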

[17] = Cell Viability - LYMP1-002 - Assay at 24 hr (AID 993); details: LYMP1-002 lymphoblastoid cells viability; series mostly up to 92.2 µM; further: on the % scale 0 is the no-effect control and ±100 the full control effect
In short: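 CellTiter-Glo luminescence (intracellular ATP) after 24 h compound exposure, 37 C, in LYMP1-002 human lymphoblastoid cells; decreased ATP taken as cytotoxicity. AC50 from standard Hill fit of concentration-response curves.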

[18] = qHTS Assay for Identification of Small Molecule Inducers of Hypoxia Response (AID 2120; active means well fitted curve in the direction sought with a large enough effect in the signal ratio, with a control signal flat, not every such curve was filed as active; the % refers to the signal ratio; further: 0% is about no effect); details: hypoxia response reporter cells, beta-lactamase ratio readout; series mostly up to 104 µM
In short: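 Read-out: CCF4 FRET emission ratio 460nm/530nm (excitation 405nm), converted to %Activity, with AC50 fitted across a compound titration. ME-180 cells carried an HRE-driven beta-lactamase reporter; compound exposure 17 h, 37 degrees C.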

[19] = biological target: Peroxisome proliferator-activated receptor alpha (Homo sapiens) (UniProt Q07869); test: qHTS assay for small molecule agonists of the peroxisome proliferator-activated receptor alpha (PPARalpha) signaling pathway (AID 651778); details: PathHunter PPARalpha complementation, chemiluminescence, 6 h; hits give high values; further: % of control where 0% means no effect
Sequence of Peroxisome proliferator-activated receptor alpha (Homo sapiens) (Q07869 whole entry, looked up, the tested form may be a part): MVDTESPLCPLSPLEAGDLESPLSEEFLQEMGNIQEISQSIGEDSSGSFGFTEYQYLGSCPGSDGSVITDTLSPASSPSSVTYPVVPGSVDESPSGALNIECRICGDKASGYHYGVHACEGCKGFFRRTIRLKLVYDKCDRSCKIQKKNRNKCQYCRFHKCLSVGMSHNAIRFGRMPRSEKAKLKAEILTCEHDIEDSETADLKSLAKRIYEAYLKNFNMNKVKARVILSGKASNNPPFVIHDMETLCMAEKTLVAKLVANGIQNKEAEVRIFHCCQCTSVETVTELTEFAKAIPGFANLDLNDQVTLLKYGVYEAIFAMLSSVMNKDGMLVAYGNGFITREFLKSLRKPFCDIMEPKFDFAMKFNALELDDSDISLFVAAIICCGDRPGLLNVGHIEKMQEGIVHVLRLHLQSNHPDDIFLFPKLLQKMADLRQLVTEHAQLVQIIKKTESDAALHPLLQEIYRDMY
In short: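 Enzyme-fragment complementation assay in which ligand-bound PPARalpha translocates and forms an active enzyme that generates chemiluminescence. Cells were plated overnight, exposed to compound for 6 hr at 37 C, and then given detection reagent for 60 min at room temperature.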

[20] = qHTS assay for cell viability of the p53RE-bla HCT-116 cell line (AID 743292); details: p53RE-bla HCT-116 viability, ATP luminescence, 16 h; series mostly up to 95 µM; further: on the % scale 0 is the no-effect control and ±100 the full control effect; nearly all actives have a fitted effect of over 55% in size
In short: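 CellSensor p53RE-bla HCT-116 cells, 4,000/well, preincubated 5 h at 37 C, then exposed to compounds in DMSO for 16 h at 37 C. Viability read as CellTiter-Glo luminescence (intracellular ATP) after 30 min at room temperature.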

CC(Cl)(Cl)Cl
inactive: Potency [1] > 92 µM | Potency [2] > 92 µM | Potency [3] > 92 µM | Potency [4] > 92 µM | Potency [5] > 92 µM | Potency [6] > 92 µM | outcome [7] | outcome [8] | outcome [9] | caspase-3 activation [10] -1.64% | outcome [11] | Potency [12] | outcome [13] | outcome [14] | Potency [15] | Potency [16] | Potency [17] | Potency [18] | max response [19] -3.93% and -1.58% | Potency [20]

ClCc1ccccc1
inactive: Potency [1] > 92 µM | Potency [2] > 92 µM | Potency [3] > 92 µM | Potency [4] > 92 µM | Potency [5] > 92 µM | Potency [6] > 92 µM | outcome [7] | outcome [8] | outcome [9] | caspase-3 activation [10] 1.06% | outcome [11] | Potency [12] | outcome [13] | outcome [14] | Potency [15] | Potency [16] | Potency [17] | Potency [18] | max response [19] 3.28% | Potency [20]

CC(=O)NNc1ccccc1
inactive: Potency [1] > 92 µM | Potency [2] > 92 µM | Potency [3] > 92 µM | Potency [4] > 92 µM | Potency [5] > 92 µM | Potency [6] > 92 µM | outcome [7] | outcome [8] | outcome [9] | caspase-3 activation [10] -1.37% | outcome [11] | Potency [12] | outcome [13] | outcome [14] | Potency [15] | Potency [16] | Potency [17] | Potency [18] | max response [19] -1.86% | Potency [20]

C=C(Cl)CCl
inactive: Potency [1] > 92 µM | Potency [2] > 92 µM | Potency [3] > 92 µM | Potency [4] > 92 µM | Potency [5] > 92 µM | Potency [6] > 92 µM | outcome [7] | outcome [8] | outcome [9] | caspase-3 activation [10] 0.722% | outcome [11] | Potency [12] | outcome [13] | outcome [14] | Potency [15] | Potency [16] | Potency [17] | Potency [18] | max response [19] -4.17% | Potency [20]

ClC(Cl)c1ccccc1
inactive: Potency [1] > 92 µM | Potency [2] > 92 µM | Potency [3] > 92 µM | Potency [4] > 92 µM | Potency [5] > 92 µM | Potency [6] > 92 µM | outcome [7] | outcome [8] | outcome [9] | caspase-3 activation [10] 0.485% | outcome [11] | Potency [12] | outcome [13] | outcome [14] | Potency [15] | Potency [16] | Potency [17] | Potency [18] | max response [19] -0.698% | Potency [20]

ClCCBr
inactive: Potency [1] > 92 µM | Potency [2] > 92 µM | Potency [3] > 92 µM | Potency [4] > 92 µM | Potency [5] > 92 µM | Potency [6] > 92 µM | outcome [7] | outcome [8] | outcome [9] | caspase-3 activation [10] -0.69% | outcome [11] | Potency [12] | outcome [13] | outcome [14] | Potency [15] | Potency [16] | Potency [17] | Potency [18] | max response [19] 0.115% | Potency [20]

CC(C)[C@]12CC(=O)[C@H](C)[C@H]1C2
inactive: Potency [1] > 92 µM | Potency [2] > 92 µM | Potency [3] > 92 µM | Potency [4] > 92 µM | Potency [5] > 92 µM | Potency [6] > 92 µM | outcome [7] | outcome [8] | outcome [9] | caspase-3 activation [10] -0.456% | outcome [11] | Potency [12] | outcome [13] | outcome [14] | Potency [15] | Potency [16] | Potency [17] | Potency [18] | max response [19] 5.79% and -0.343% | Potency [20]

CCC(Cl)[N+](=O)[O-] (stereo not given)
inactive: Potency [1] > 92 µM | Potency [2] > 92 µM | Potency [3] > 92 µM | Potency [4] > 92 µM | Potency [5] > 92 µM | Potency [6] > 92 µM | outcome [7] | outcome [8] | outcome [9] | caspase-3 activation [10] -0.0531% | outcome [11] | Potency [12] | outcome [13] | outcome [14] | Potency [15] | Potency [16] | Potency [17] | Potency [18] | max response [19] 11.6% | Potency [20]

ClC(Cl)C(Cl)Cl
inactive: Potency [1] > 92 µM | Potency [2] > 92 µM | Potency [3] > 92 µM | Potency [4] > 92 µM | Potency [5] > 92 µM | Potency [6] > 92 µM | outcome [7] | outcome [8] | outcome [9] | caspase-3 activation [10] -0.455% | outcome [11] | Potency [12] | outcome [13] | outcome [14] | Potency [15] | Potency [16] | Potency [17] | Potency [18] | max response [19] -3.31% | Potency [20]

Oc1cccc(Cl)c1
inactive: Potency [1] > 92 µM | Potency [2] > 92 µM | Potency [3] > 92 µM | Potency [4] > 92 µM | Potency [5] > 92 µM | Potency [6] > 92 µM | outcome [7] | outcome [8] | outcome [9] | caspase-3 activation [10] -0.037% | outcome [11] | Potency [12] | outcome [13] | outcome [14] | Potency [15] | Potency [16] | Potency [17] | Potency [18] | max response [19] 16.7% | Potency [20]

CC(C)Br
inactive: Potency [1] > 92 µM | Potency [2] > 92 µM | Potency [3] > 92 µM | Potency [4] > 92 µM | Potency [5] > 92 µM | Potency [6] > 92 µM | outcome [7] | outcome [8] | outcome [9] | caspase-3 activation [10] -2.59% | outcome [11] | Potency [12] | outcome [13] | outcome [14] | Potency [15] | Potency [16] | Potency [17] | Potency [18] | max response [19] -8.27% | Potency [20]
